The panel holds about 79,000 compounds, 15% with a hit somewhere; the sample as a whole holds those more often. Unmarked numbers belong to inactive results. Calls of active or inactive are those of the source. No stated cut-off is given here; in the data, active means growth inhibition above about 70%; inactive means the rest.
Assays:
[1] = NCI Yeast Anticancer Drug Screen. Data for the rad50 strain (AID 155);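 further: 0% = growth of vehicle-only cultures of the same strain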; details: S. cerevisiae rad50 strain growth inhibition, active compounds read high
Method in brief: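 Vehicle-treated cultures provide the reference for the growth inhibition reported for compound-exposed, repair-deficient yeast.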

[2] = NCI Yeast Anticancer Drug Screen. Data for the mec2-1 strain (AID 157); details: S. cerevisiae mec2-1 strain, active compounds read high
Method in brief: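 Each compound was tested on mec2-1 yeast, a strain altered in DNA damage repair or cell cycle control. Growth inhibition is reported relative to vehicle.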

[3] = NCI Yeast Anticancer Drug Screen. Data for the sgs1 mgt1 strain (AID 161);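 further: 0% = growth of cultures given vehicle only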; details: S. cerevisiae sgs1 mgt1 strain, active compounds read high
Method in brief: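 Read-out: growth inhibition vs vehicle controls. Cells: mutant yeast strain deficient in DNA damage repair.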

[4] = NCI Yeast Anticancer Drug Screen. Data for the cln2 rad14 strain (AID 165);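 further: 0% = growth equal to vehicle treated cultures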; details: S. cerevisiae cln2 rad14 strain, active compounds read high
Method in brief: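 Test compounds were added to cln2 rad14 yeast cultures; inhibition of growth was then determined by comparison with vehicle treatment.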

[5] = NCI Yeast Anticancer Drug Screen. Data for the bub3 strain (AID 167); details: S. cerevisiae bub3 mutant strain, active compounds read high
Method in brief: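 Mutant yeast screening strain plus compound; vehicle-treated cultures serve as the 0% inhibition reference.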

[6] = NCI Yeast Anticancer Drug Screen. Data for the mlh1 rad18 strain (AID 175); details: S. cerevisiae mlh1 rad18 strain growth inhibition, active compounds read high
Method in brief: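 Inhibition values reflect reduced growth of mutant yeast versus vehicle-treated controls following compound exposure; the mutations affect DNA damage repair.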

[7] = at 5.0 µM (retest, dose inferred, filed as 0.5)
[8] = at 50.0 µM (retest, dose inferred, filed as 5.0)

CC(=O)OC1CCC(C(C)(C)C)C(C)C1 (stereo not given)
growth inhibition [1, 7]: 3% | growth inhibition [1, 8]: 43% | growth inhibition ([1]; at 50.0 µM): 11.4% | growth inhibition [2, 7]: 5% | growth inhibition [2, 8]: 70% (active) | growth inhibition ([2]; at 50.0 µM): 45.5% | growth inhibition [3, 7]: 6% | growth inhibition [3, 8]: 42% | growth inhibition ([3]; at 50.0 µM): 43.4% | growth inhibition [4, 7]: 2% | growth inhibition [4, 8]: 68% | growth inhibition ([4]; at 50.0 µM): 9.55% | growth inhibition [5, 7]: -4% | growth inhibition [5, 8]: 67% | growth inhibition ([5]; at 50.0 µM): 32.9% | growth inhibition [6, 7]: 3% | growth inhibition [6, 8]: 47% | growth inhibition ([6]; at 50.0 µM): 29.5%

CC(=O)NC1=C(Nc2ccc(-c3ccc(NC4=C(NC(C)=O)C(=O)c5ccccc5C4=O)cc3)cc2)C(=O)c2ccccc2C1=O
growth inhibition [1, 7]: 99% (active) | growth inhibition [1, 8]: 98% (active) | growth inhibition ([1]; at 50.0 µM): 99.2% (active) | growth inhibition [2, 7]: 100% (active) | growth inhibition [2, 8]: 99% (active) | growth inhibition ([2]; at 50.0 µM): 99.5% (active) | growth inhibition [3, 7]: 100% (active) | growth inhibition [3, 8]: 99% (active) | growth inhibition ([3]; at 50.0 µM): 99.5% (active) | growth inhibition [4, 7]: 99% (active) | growth inhibition [4, 8]: 98% (active) | growth inhibition ([4]; at 50.0 µM): 99.1% (active) | growth inhibition [5, 7]: 99% (active) | growth inhibition [5, 8]: 99% (active) | growth inhibition ([5]; at 50.0 µM): 98.7% (active) | growth inhibition [6, 7]: 99% (active) | growth inhibition [6, 8]: 99% (active) | growth inhibition ([6]; at 50.0 µM): 99.3% (active)

N=C(N)c1ccc(SCCCCCSc2ccc(C(=N)N)cc2)cc1
growth inhibition [1, 7]: 21% | growth inhibition [1, 8]: 56% | growth inhibition ([1]; at 50.0 µM): 57.2% | growth inhibition [2, 7]: 17% | growth inhibition [2, 8]: 61% | growth inhibition ([2]; at 50.0 µM): 74% (active) | growth inhibition [3, 7]: 24% | growth inhibition [3, 8]: 86% (active) | growth inhibition ([3]; at 50.0 µM): 76% (active) | growth inhibition [4, 7]: 22% | growth inhibition [4, 8]: 57% | growth inhibition ([4]; at 50.0 µM): 44.6% | growth inhibition [5, 7]: 23% | growth inhibition [5, 8]: 83% (active) | growth inhibition ([5]; at 50.0 µM): 63.4% | growth inhibition [6, 7]: 25% | growth inhibition [6, 8]: 87% (active) | growth inhibition ([6]; at 50.0 µM): 72.3% (active)

CCOC(=O)C1CCN(Cc2ccccc2)CC1=O (stereo not given)
growth inhibition [1, 7]: 61% | growth inhibition [1, 8]: 89% (active) | growth inhibition ([1]; at 50.0 µM): 90% (active) | growth inhibition [2, 7]: 61% | growth inhibition [2, 8]: 92% (active) | growth inhibition ([2]; at 50.0 µM): 91.3% (active) | growth inhibition [3, 7]: 68% | growth inhibition [3, 8]: 99% (active) | growth inhibition ([3]; at 50.0 µM): 92.4% (active) | growth inhibition [4, 7]: 49% | growth inhibition [4, 8]: 100% (active) | growth inhibition ([4]; at 50.0 µM): 90.2% (active) | growth inhibition [5, 7]: 81% (active) | growth inhibition [5, 8]: 98% (active) | growth inhibition ([5]; at 50.0 µM): 90.7% (active) | growth inhibition [6, 7]: 49% | growth inhibition [6, 8]: 87% (active) | growth inhibition ([6]; at 50.0 µM): 90.8% (active)

CC[C@@H]1O[C@@H]([C@@H]2CC[C@](O)([C@]3(C)CC[C@@H]([C@@H](C)[C@@]4(O)CC[C@H](C)[C@@H](C[C@@]5(O)O[C@@H]([C@@H](C)[C@H](O)C[C@H]6CC[C@H](C)[C@@H]([C@@H](C)C(=O)O)O6)CC[C@@H]5C)O4)O3)O2)CC[C@@]1(C)O
growth inhibition [1, 7]: 10% | growth inhibition [1, 8]: 90% (active) | growth inhibition ([1]; at 50.0 µM): 88.4% (active) | growth inhibition [2, 7]: 34% | growth inhibition [2, 8]: 94% (active) | growth inhibition ([2]; at 50.0 µM): 90.2% (active) | growth inhibition [3, 7]: -9% | growth inhibition [3, 8]: 92% (active) | growth inhibition ([3]; at 50.0 µM): 89.2% (active) | growth inhibition [4, 7]: 58% | growth inhibition [4, 8]: 92% (active) | growth inhibition ([4]; at 50.0 µM): 88.2% (active) | growth inhibition [5, 7]: -14% | growth inhibition [5, 8]: 93% (active) | growth inhibition ([5]; at 50.0 µM): 87.2% (active) | growth inhibition [6, 7]: -18% | growth inhibition [6, 8]: 93% (active) | growth inhibition ([6]; at 50.0 µM): 87.7% (active)

NC(=O)NOC(=O)c1ccccc1
growth inhibition [1, 7]: 42% | growth inhibition [1, 8]: 97% (active) | growth inhibition ([1]; at 50.0 µM): 85.3% (active) | growth inhibition [2, 7]: 6% | growth inhibition [2, 8]: 97% (active) | growth inhibition ([2]; at 50.0 µM): 87.5% (active) | growth inhibition [3, 7]: 18% | growth inhibition [3, 8]: 95% (active) | growth inhibition ([3]; at 50.0 µM): 87.4% (active) | growth inhibition [4, 7]: -7% | growth inhibition [4, 8]: 96% (active) | growth inhibition ([4]; at 50.0 µM): 86.8% (active) | growth inhibition [5, 7]: -4% | growth inhibition [5, 8]: 95% (active) | growth inhibition ([5]; at 50.0 µM): 79.2% (active) | growth inhibition [6, 7]: 21% | growth inhibition [6, 8]: 97% (active) | growth inhibition ([6]; at 50.0 µM): 96.8% (active)

Cn1ncc2c(NCc3ccc(Cl)cc3)nc(Cl)nc21
growth inhibition [1, 7]: 7% | growth inhibition [1, 8]: 97% (active) | growth inhibition ([1]; at 50.0 µM): 98.2% (active) | growth inhibition [2, 7]: -1% | growth inhibition [2, 8]: 98% (active) | growth inhibition ([2]; at 50.0 µM): 96.5% (active) | growth inhibition [3, 7]: 8% | growth inhibition [3, 8]: 97% (active) | growth inhibition ([3]; at 50.0 µM): 98% (active) | growth inhibition [4, 7]: 2% | growth inhibition [4, 8]: 95% (active) | growth inhibition ([4]; at 50.0 µM): 99.2% (active) | growth inhibition [5, 7]: 2% | growth inhibition [5, 8]: 97% (active) | growth inhibition ([5]; at 50.0 µM): 98.9% (active) | growth inhibition [6, 7]: 0% | growth inhibition [6, 8]: 97% (active) | growth inhibition ([6]; at 50.0 µM): 98.5% (active)

Fc1ccccc1CN1COc2c(cc(Cl)c3cccnc23)C1
growth inhibition [1, 7]: 11% | growth inhibition [1, 8]: 71% (active) | growth inhibition ([1]; at 50.0 µM): 99% (active) | growth inhibition [2, 7]: -1% | growth inhibition [2, 8]: 43% | growth inhibition ([2]; at 50.0 µM): 99.4% (active) | growth inhibition [3, 7]: 2% | growth inhibition [3, 8]: 98% (active) | growth inhibition ([3]; at 50.0 µM): 99.5% (active) | growth inhibition [4, 7]: 1% | growth inhibition [4, 8]: 98% (active) | growth inhibition ([4]; at 50.0 µM): 99.1% (active) | growth inhibition [5, 7]: -11% | growth inhibition [5, 8]: 99% (active) | growth inhibition ([5]; at 50.0 µM): 99.2% (active) | growth inhibition [6, 7]: 5% | growth inhibition [6, 8]: 98% (active) | growth inhibition ([6]; at 50.0 µM): 99.3% (active)

O=C(c1ccccc1)C1(C(=O)c2ccccc2)/C(=N\O)C2CCC1C2 (stereo not given)
growth inhibition [1, 7]: 7% | growth inhibition [1, 8]: 93% (active) | growth inhibition ([1]; at 50.0 µM): 6.05% | growth inhibition [2, 7]: 1% | growth inhibition [2, 8]: 96% (active) | growth inhibition ([2]; at 50.0 µM): 12.7% | growth inhibition [3, 7]: -2% | growth inhibition [3, 8]: 95% (active) | growth inhibition ([3]; at 50.0 µM): 9.75% | growth inhibition [4, 7]: -2% | growth inhibition [4, 8]: 94% (active) | growth inhibition ([4]; at 50.0 µM): 1.9% | growth inhibition [5, 7]: 0% | growth inhibition [5, 8]: 95% (active) | growth inhibition ([5]; at 50.0 µM): 53.1% | growth inhibition [6, 7]: 12% | growth inhibition [6, 8]: 93% (active) | growth inhibition ([6]; at 50.0 µM): 13.7%

Oc1ccc(COCCBr)c2cccnc12
growth inhibition [1, 7]: 8% | growth inhibition [1, 8]: 98% (active) | growth inhibition ([1]; at 50.0 µM): 98.8% (active) | growth inhibition [2, 7]: -2% | growth inhibition [2, 8]: 99% (active) | growth inhibition ([2]; at 50.0 µM): 99.5% (active) | growth inhibition [3, 7]: 4% | growth inhibition [3, 8]: 99% (active) | growth inhibition ([3]; at 50.0 µM): 99.2% (active) | growth inhibition [4, 7]: 8% | growth inhibition [4, 8]: 98% (active) | growth inhibition ([4]; at 50.0 µM): 98.5% (active) | growth inhibition [5, 7]: 1% | growth inhibition [5, 8]: 98% (active) | growth inhibition ([5]; at 50.0 µM): 99.2% (active) | growth inhibition [6, 7]: 30% | growth inhibition [6, 8]: 99% (active) | growth inhibition ([6]; at 50.0 µM): 99.2% (active)
